Test results as given in PubChem BioAssay AID1964107 (National Center for Advancing Translational Sciences (NCATS), 2024).
Where “and” joins values, the source holds several entries; their conditions need not be identical. Identical values can stand only once. About 360 (1.2%) of roughly 31,000 compounds were called active. Another 8% or so got no clear call; they are omitted. The entries come from a sample that favours actives as a whole. Values without a mark were called inactive. The call rests on the fitted dose curve.

target: Polyprotein P1234 (Chikungunya virus (strain S27-African prototype)) (UniProt Q8JUX6); test: Primary qHTS for inhibitors of NSP2Pro chikungunya virus (CHIKV); conditions: FRET peptide cleavage, fluorescence 1 h; series mostly up to 24.9 µM; activity change, negative = inhibition: at the top concentration; further: nearly all actives have a fitted effect of over 60% in size
Sequence (Q8JUX6 whole entry, looked up): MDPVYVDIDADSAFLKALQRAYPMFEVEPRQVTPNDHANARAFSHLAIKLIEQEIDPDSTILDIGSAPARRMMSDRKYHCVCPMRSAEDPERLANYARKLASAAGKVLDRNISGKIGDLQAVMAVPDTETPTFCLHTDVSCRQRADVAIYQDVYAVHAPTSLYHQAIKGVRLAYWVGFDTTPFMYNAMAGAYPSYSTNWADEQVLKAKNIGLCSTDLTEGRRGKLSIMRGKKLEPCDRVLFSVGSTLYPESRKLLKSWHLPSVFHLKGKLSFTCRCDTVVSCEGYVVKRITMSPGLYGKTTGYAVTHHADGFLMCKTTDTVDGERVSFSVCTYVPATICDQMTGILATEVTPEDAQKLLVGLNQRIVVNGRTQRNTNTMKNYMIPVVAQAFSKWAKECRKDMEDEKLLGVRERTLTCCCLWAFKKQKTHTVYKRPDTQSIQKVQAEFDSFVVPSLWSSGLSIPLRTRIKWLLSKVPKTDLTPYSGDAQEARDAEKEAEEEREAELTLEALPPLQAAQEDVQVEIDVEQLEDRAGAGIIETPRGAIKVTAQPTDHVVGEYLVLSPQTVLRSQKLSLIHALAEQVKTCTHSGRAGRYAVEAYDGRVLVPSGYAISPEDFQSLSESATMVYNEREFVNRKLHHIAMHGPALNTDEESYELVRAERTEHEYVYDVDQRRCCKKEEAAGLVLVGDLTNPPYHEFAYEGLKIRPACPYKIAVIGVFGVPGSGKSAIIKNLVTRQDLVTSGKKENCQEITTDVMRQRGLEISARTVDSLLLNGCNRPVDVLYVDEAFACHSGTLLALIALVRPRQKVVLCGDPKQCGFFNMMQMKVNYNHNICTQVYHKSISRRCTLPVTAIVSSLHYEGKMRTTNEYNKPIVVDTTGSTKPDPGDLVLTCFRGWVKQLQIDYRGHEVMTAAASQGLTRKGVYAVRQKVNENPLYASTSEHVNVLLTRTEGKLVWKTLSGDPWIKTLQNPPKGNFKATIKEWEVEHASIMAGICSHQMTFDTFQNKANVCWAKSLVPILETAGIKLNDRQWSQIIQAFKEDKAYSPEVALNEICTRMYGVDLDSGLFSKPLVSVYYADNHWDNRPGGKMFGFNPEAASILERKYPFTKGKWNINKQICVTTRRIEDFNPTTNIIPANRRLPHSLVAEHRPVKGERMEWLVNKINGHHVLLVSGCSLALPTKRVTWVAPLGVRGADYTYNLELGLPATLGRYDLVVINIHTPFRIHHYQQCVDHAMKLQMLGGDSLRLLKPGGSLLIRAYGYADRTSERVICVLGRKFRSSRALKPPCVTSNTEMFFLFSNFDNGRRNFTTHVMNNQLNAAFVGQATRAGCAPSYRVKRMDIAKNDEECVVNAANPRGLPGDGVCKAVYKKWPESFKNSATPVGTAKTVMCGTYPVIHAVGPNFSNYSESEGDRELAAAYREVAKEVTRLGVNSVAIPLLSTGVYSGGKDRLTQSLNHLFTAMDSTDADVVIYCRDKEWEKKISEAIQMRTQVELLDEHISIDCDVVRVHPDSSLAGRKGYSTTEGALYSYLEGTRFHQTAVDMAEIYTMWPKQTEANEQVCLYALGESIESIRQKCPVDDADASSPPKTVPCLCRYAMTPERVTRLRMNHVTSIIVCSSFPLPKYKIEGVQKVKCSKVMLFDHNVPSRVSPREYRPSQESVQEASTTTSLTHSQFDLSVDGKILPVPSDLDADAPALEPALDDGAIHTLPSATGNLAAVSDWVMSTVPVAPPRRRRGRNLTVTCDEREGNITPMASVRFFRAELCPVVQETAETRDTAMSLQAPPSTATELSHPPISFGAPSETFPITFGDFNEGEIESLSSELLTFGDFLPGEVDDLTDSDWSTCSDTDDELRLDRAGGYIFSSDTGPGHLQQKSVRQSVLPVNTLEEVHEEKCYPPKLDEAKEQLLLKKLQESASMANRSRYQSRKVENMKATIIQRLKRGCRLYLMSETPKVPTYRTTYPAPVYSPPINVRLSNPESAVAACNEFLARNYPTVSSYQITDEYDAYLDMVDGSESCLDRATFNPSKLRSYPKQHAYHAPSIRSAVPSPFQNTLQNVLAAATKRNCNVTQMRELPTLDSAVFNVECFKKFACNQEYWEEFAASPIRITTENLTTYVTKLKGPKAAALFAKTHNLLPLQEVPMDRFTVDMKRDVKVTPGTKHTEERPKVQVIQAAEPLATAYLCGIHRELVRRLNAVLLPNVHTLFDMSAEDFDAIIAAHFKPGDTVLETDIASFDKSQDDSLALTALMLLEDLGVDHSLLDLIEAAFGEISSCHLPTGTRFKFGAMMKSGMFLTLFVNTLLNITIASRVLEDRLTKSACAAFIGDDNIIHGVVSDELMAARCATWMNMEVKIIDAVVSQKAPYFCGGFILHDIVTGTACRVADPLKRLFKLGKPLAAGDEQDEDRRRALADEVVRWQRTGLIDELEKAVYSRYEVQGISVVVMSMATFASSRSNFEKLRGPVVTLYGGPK
Method in brief: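 Purified recombinant nsP2pro (150 nM final) in 10 mM Tris-HCl pH 8.0 with 0.01% Tween 20 was preincubated 15 min at room temperature with compound (7 concentrations, up to 25 uM). FRET peptide 2 substrate (2.5 uM final) was then added; fluorescence was read after 1 h.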
On the % scale 0 is the no-effect control and ±100 the full control effect; potency means the concentration at half of the fitted maximal effect.

First: COCCCN1CCC(NC(=O)c2cc(Cl)c(N)c3c2OCC3)CC1
Second: Cc1ccc(Cl)cc1NC(=O)C1CCCN(c2cnccn2)C1 (stereo unspecified)
The “activity change, negative = inhibition” value of the first is higher: -1.5% for the first, -12.4% for the second.

Compared with `COC(=O)c1ccccc1NC(=O)c1ccc(COc2ccccc2Cl)o1`, `Cc1ccc(CN(C(=O)c2ccccc2[N+](=O)[O-])c2ccccn2)cc1` is higher in “activity change, negative = inhibition” value: -24.7% for the first, -12.2% for the second.

Going from `COc1ccc2oc(=O)c(-c3cn4c(n3)sc3cc(OC)ccc34)cc2c1` to `CCS(=O)(=O)N1CCc2cc(C(=O)NCc3ccc(OC)cc3)ccc21`, the “activity change, negative = inhibition” value rises from -19.8% to -17.8%.

First: Cc1ccc(C2CCN(C(=O)c3cnn(-c4ccccc4Cl)c3C3CCN(C(=O)OC(C)(C)C)CC3)C2)cc1 (stereo unspecified)
Second: Cc1ccc(CNC(=O)CSC2=Nc3ccccc3C3=NC(C)C(=O)N23)cc1 (stereo unspecified)
The “activity change, negative = inhibition” value of the first is higher: -9.46% for the first, -15% for the second.

Going from `Cc1cccc(NC(=O)CSc2ncc(-c3ccccc3)[nH]2)c1C` to `Cc1cccc(Nc2nc(C)nc(N)c2S(=O)(=O)c2ccccc2)c1`, the “activity change, negative = inhibition” value rises from -16.9% to 5.91%.

First: Clc1ccccc1CSc1nncn2c1cc1occc12
Second: Cc1ccc(-c2ccc(=O)n(CCNC(C)c3ccco3)n2)cc1 (stereo unspecified)
The “activity change, negative = inhibition” value of the first is higher: -10.5% for the first, -11.9% for the second.

Compared with `O=C(NCC(c1ccco1)S(=O)(=O)c1cccs1)c1ccc(F)cc1` (stereo unspecified), `O=C(Cn1c(=O)n(-c2ccc(F)cc2)c(=O)c2sccc21)Nc1cccc(C(F)(F)F)c1` is higher in “activity change, negative = inhibition” value: -9.32% for the first, 8.21% for the second.

Compared with `CCOc1ccc(NC(=O)Cn2c(C)ccc(C#N)c2=O)cc1`, `CCOC(=O)c1ccc(NC(=O)C2CC(=O)N(c3ccc(C(C)C)cc3)C2)cc1` (stereo unspecified) is lower in “activity change, negative = inhibition” value: 1.17% for the first, -20.5% for the second.

Going from `C=C1C(=O)OC2C=C(C)CC/C=C(\CO)CC(O)C12` (stereo unspecified) to `Cc1nc(CNC(=O)[C@H]2CCC[C@@H](O)C2)nc2c1CCCC2`, the “activity change, negative = inhibition” value falls from 7.09% to 1%.

Going from `CCN(c1ncnc2c1cnn2-c1ccc(C)cc1)C1CCCCC1` to `Cc1nc(C)c(-c2ccc3ncnc(N(C)Cc4sccc4C)c3c2)s1`, the “activity change, negative = inhibition” value rises from -18.5% to 3.77%.

Going from `Cc1ccc(Cl)cc1NC(=O)/C(C#N)=C\c1cn(Cc2ccc(F)cc2)c2ccccc12` to `Cc1ccc(OCCn2c(CCNC(=O)c3ccccc3)nc3ccccc32)cc1`, the “activity change, negative = inhibition” value rises from -21.6% to -8.68%.

Compared with `CCCN1CCc2nc(N3CCN(C)CC3)ncc2C1`, `NC(=O)CN1CC2(CCC1=O)CCN(C[C@@H](O)CO)CC2` is lower in “activity change, negative = inhibition” value: 20.9% for the first, -3.19% for the second.

Going from `CC1CCN(S(=O)(=O)c2ccc3c(ccn3CCC(=O)NCc3ccc(N(C)C)cc3)c2)CC1` to `Cc1cc(-c2ccc(C)c(S(=O)(=O)N3c4ccccc4CC3C)c2)on1` (stereo unspecified), the “activity change, negative = inhibition” value falls from -2.09% to -5.69%.

Compared with `Oc1ccc2c3c1O[C@H]1c4[nH]c5c(N=C=S)cccc5c4C[C@@]4(O)[C@@H](C2)N(CC2CC2)CC[C@]314`, `CNC(=O)[C@@H]1C[C@@H](O)CN1C1CCN(C(=O)C2(c3ccccc3)CC2)CC1` is lower in “activity change, negative = inhibition” value: 0.0256% for the first, -7.73% for the second.

First: O=C(NCC(c1ccc2c(c1)OCO2)N1CCN(c2ccccc2)CC1)C(=O)Nc1ccccc1F (stereo unspecified)
Second: CCOC(=O)N1CCc2c(sc3c2c(=O)n(Cc2ccccc2)c(=O)n3CC(=O)Nc2cccc(C)c2)C1
The “activity change, negative = inhibition” value of the first is higher: -7.61% for the first, -10.2% for the second.

Going from `Cc1cc(C(=O)NC2CC(c3cc(=O)[nH]cn3)C2)cc(S(N)(=O)=O)c1C` (stereo unspecified) to `CCCNC(=O)C(CC)n1nc(CC)n2c(cc3oc(C)cc32)c1=O` (stereo unspecified), the “activity change, negative = inhibition” value falls from 1.79% to -23%.

For `COc1cc(OC)c(NC(=O)c2ccc(Cc3cc4c(cc3C)C(C)(C)CCC4(C)C)o2)c(OC)c1`, the Potency was 11.1 µM (active).
With `Cc1cnc(C(=O)N[C@H]2CCCCC/C=C\[C@@H]3C[C@@]3(C(=O)NS(=O)(=O)C3CC3)NC(=O)[C@@H]3C[C@@H](Oc4nc5ccccc5c5ccccc45)CN3C2=O)cn1` the Potency was “inactive”.
For `N#CSc1cc(SC#N)c(N)nc1N`, the Potency was 664 nM (active) and 351 nM (active) and 1.24 µM (active).
With `COC([CH2][Hg])CNC(=O)c1ccccc1OCC(=O)O` (stereo unspecified) the Potency was 1.49 µM (active).

In the case of `Cc1c(P(=S)(c2ccccc2)c2ccccc2)[n+]2ccccc2n1CCCCc1ccccc1`, the “outcome” value is reported as “inactive”.
`CS(=O)(=O)c1ccc(OC[C@H]2C[C@@H](NC(=O)c3ccccc3)[C@H](O)[C@@H]2O)cc1` was tested, and the “outcome” value was “inactive [at 39.2 µM]”.
In the case of `CC1(C)[C@H](Cc2cc(-c3ccccc3)on2)C[C@@H]1NCC1CC1`, the “outcome” value is reported as “inactive [at 39.2 µM]”.
In the case of `CCCc1nc(C(=O)N2CCC3(CCCNC3)C2)cs1` (stereo unspecified), the “outcome” value is reported as “inactive”.
With `Cc1nc(C(=O)N2CCn3nc(Cc4ccccc4)cc3C2)cs1` the “outcome” value was “inactive”.
In the case of `OCC1(CCCc2ccccc2)CCCNC1` (stereo unspecified), the “outcome” value is reported as “inactive”.
For `COc1ccc(-c2ccccc2C(=O)NCC#N)nn1`, the “outcome” value was “inactive [at 39.2 µM]”.

Compared with `COc1ccc(-c2ccc3ncn(C4CC4)c(=O)c3n2)cn1`, `O=c1cc(-c2cccnc2)oc2c(-c3cccc(CO)c3)nccc12` is lower in “activity change, negative = inhibition” value: -5.28% [at 39.2 µM] for the first, -7.39% [at 39.2 µM] for the second.

In the case of `COc1cc(C(C)=O)ccc1O[C@@H]1O[C@H](CO[C@@H]2OC[C@@H](O)[C@H](O)[C@H]2O)[C@@H](O)[C@H](O)[C@H]1O`, the “activity change, negative = inhibition” value is reported as -10.4% [at 10 µM].
